High-throughput results as filed in PubChem BioAssay.
Only some compounds are listed: those with a hit (about 2.8% of all), similar ones and a draw of the others.
HSP90 inh: inhibitors of HSP90 luciferase refolding in rabbit reticulocyte lysate; luciferase refolding luminescence, 3 h; actives 0.91% (n = 290,000); inhibition, % at 5.6 µM;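 active means inhibition above the screen-wide mean plus 3 SD, computed separately per campaign, cut at about 16% in these data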;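 further: 0% = DMSO wells and 100% = 60 µM geldanamycin wells; inhibitors lower the luminescence because luciferase stays unfolded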
SENP6 inh: blocks the human protease SENP6 | actives 1.8% (n = 330,000) | Recombinant SENP6 catalytic domain, aminoluciferin luminescence | Q9GZR1 | inhibition, % at 10 µM;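 active means inhibition above about 50% at the single tested dose, limit read from the data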;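 further: plate controls were DMSO wells with enzyme for no effect and DMSO wells lacking enzyme for full effect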
SENP7 inh: SENP7 protease inhibition; Q9BQF6; recombinant SENP7, Z-RLRGG-aminoluciferin luminescence, 40 min; inhibition, % at 5 µM; actives 1.5% (n = 330,000);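 active means inhibition above about 50% at the single test dose, limit read from the data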;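 further: plate controls were DMSO with enzyme for no effect and no enzyme buffer wells for full effect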
SENP8 block-1: blocks the human protease SENP8; Q96LD8; purified SENP8, Z-RLRGG-aminoluciferin cleavage, luminescence; inhibition, % at 10 µM; actives 1.2% (n = 330,000); AID 2540; in the data active means inhibition above about 50%
SENP8 block-2: SENP8 (human) protease inhibition; AID 602440; actives 0.64% (n = 360,000); Q96LD8; inhibition, % at 20 µM; recombinant SENP8, Nedd8 substrate fluorescence; in the data active means inhibition mostly above about 40%, no sharp cut-off; inactive means mostly below about 27%
HSP90 confirm: confirmation of HSP90 inhibitors. shares compounds with HSP90 inh. actives 64% (n = 2,300). rabbit reticulocyte lysate, luciferase refolding luminescence, 3 h. inhibition, % at 5.9 µM; in the data active means inhibition above about 18%;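 further: 0% = vehicle wells and 100% = reference inhibitor wells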
FLuc counter: blocks native firefly luciferase in HSP90 counter-screen. shares compounds with HSP90 inh. purified native firefly luciferase, luminescence. inhibition, % at 5.9 µM. actives 48% (n = 2,300). AID 1847;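 active means inhibition above the mean inhibition of all tested sample wells plus 3 SD, cut at about 10% in these data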;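 further: 0% = DMSO with luciferase and 100% = wells lacking luciferase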
Target sequence (P08659 whole entry, looked up): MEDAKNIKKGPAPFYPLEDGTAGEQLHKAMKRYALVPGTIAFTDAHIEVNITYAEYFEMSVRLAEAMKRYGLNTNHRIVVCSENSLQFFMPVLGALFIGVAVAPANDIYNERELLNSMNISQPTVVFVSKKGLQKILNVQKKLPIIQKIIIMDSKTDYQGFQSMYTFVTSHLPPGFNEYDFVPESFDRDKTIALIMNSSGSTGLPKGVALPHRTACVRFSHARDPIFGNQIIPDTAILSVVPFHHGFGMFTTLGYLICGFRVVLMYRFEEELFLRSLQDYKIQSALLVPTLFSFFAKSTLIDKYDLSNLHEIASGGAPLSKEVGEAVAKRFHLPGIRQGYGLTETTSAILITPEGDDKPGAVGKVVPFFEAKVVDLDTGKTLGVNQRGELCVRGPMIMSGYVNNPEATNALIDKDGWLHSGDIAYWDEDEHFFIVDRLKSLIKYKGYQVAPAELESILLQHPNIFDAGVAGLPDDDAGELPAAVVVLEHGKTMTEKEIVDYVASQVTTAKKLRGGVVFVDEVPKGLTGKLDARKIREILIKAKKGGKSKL
Starred values were filed as active, the others as inactive; i = inactive; . = no result shown.

SMILES	HSP90 inh	SENP6 inh	SENP7 inh	SENP8 block-1	SENP8 block-2	HSP90 confirm	FLuc counter
C/C(=N\Nc1nc2ccccc2[nH]1)c1ccc(N2CCOCC2)cc1	19*	21	3	8	-109	1	-12
Cc1ccc(N(Cc2cc3ccccc3[nH]c2=O)C(=O)c2cccs2)cc1C	-1	1	2	-1	-15	.	.
COc1ccc(OC)c(/C=N/Nc2nncn2/N=C/c2cc(OC)ccc2OC)c1	42*	-17	-4	-16	-195	-2	-12
CC(Oc1ccc2c3c(c(=O)oc2c1)CCCC3)C(=O)NCC1CCC(C(=O)O)CC1 (stereo unspecified)	-4	10	2	-3	-363	.	.
Cc1ccc(NC(=O)C2CCN(c3ncnc4c3nc3n4CCCCC3)CC2)nc1	34*	11	0	3	-17	-10	-22
Clc1ccc(OCCN2CCOCC2)cc1	18*	15	2	9	-2	-5	-5
Oc1c(C=Nc2cccc3cccnc23)sc2ccccc12	37*	92*	74*	87*	.	23*	50*
O=C(Nc1ccc(S(=O)(=O)NCCc2ccccc2)cc1)c1ccco1	26*	-1	8	2	6	-7	-9
Cc1cc(C(=O)COC(=O)c2ccc(O)cc2)c(C)n1-c1ccccc1F	50*	0	-17	18	-20	58*	49*
O=C(O)c1ccc(Nc2nc3c(s2)CCCC3)cc1	67*	99*	100*	96*	-88	91*	80*
Cc1cccc(OC(=O)Nc2ccc(C(=O)O)c(O)c2)c1	.	.	.	.	-26	.	.
CCN(CC)CCN(C(=O)c1ccc(Br)s1)c1nc2cc3c(cc2s1)OCCO3	51*	-8	-4	-1	24	-3	-17
COc1ccc(-c2ccc(-c3noc(-c4ccccc4C)n3)c(OC)n2)cc1	3	-14	1	0	-417	.	.
COC(=O)c1ccc2nc(Nc3nc4ccc(F)cc4s3)sc2c1	83*	.	.	.	-443	90*	81*
FC(F)Oc1ccc(NC(=S)NCc2ccccc2)cc1	-1	-11	0	-9	5	.	.
O=C1Nc2ccccc2C(O)(C(=O)NCc2ccc3c(c2)OCO3)N1c1ccccc1 (stereo unspecified)	-4	5	-1	3	10	.	.
O=c1c2ccccc2ncn1Cc1cccc2ccccc12	0	-15	-7	-12	2	.	.
CCOC(=O)N1CCN(C(=O)c2oc(=O)c3ccccc3c2-c2ccc(C)cc2)CC1	4	5	-1	3	7	.	.
Cc1cc(SCC#N)n2nc(C)c(-c3ccc(Cl)cc3)c2n1	3	-6	3	-2	9	.	.
Cc1cc(C(=O)COC(=O)c2ccccc2Br)c(C)n1CC1CCCO1 (stereo unspecified)	85*	95*	94*	93*	9	84*	84*
FC(F)(F)c1ccccc1-c1nc(-c2ccncc2)no1	0	13	4	-4	5	.	.
CCCNC(=O)Nc1nc2ccccc2s1	21*	7	6	-6	22	-2	-22
OC1(c2cccc(C(F)(F)F)c2)CCN(Cc2nc(-c3cnccn3)no2)CC1	3	-16	-3	-14	-14	.	.
O=C(O)c1cccc(N/N=C/c2ccc(-c3ccccc3)cc2)c1	28*	.	.	.	-65	54*	67*
CCc1ccc(/C=C2\SC(N3CCCC3)=NC2=O)cc1	26*	13	-5	-3	13	12	12*
SMILES	HSP90 inh	SENP6 inh	SENP7 inh	SENP8 block-1	SENP8 block-2	HSP90 confirm	FLuc counter
Cc1cccc(OCCCC(=O)Nc2ccc(S(=O)(=O)Nc3ncccn3)cc2)c1C	25*	-1	14	6	-3	1	-5
CC(C)c1ccc(OCc2ccc(C(=O)O)o2)cc1	94*	95*	77*	87*	-21	94*	80*
Cc1csc(N/N=C/c2ccccn2)n1	48*	87*	83*	85*	-5	53*	38*
Cc1cc(-c2ccccc2)n2ncc(-c3ccccc3)c2n1	22*	29	24	-7	22	61*	55*
O=C(Nc1nnc(CCc2ccccc2)s1)c1ccc(F)cc1	-1	9	6	-6	-57	.	.
COc1cccc(C(=O)Nc2ccc(NC(=O)C(C)(C)C)cn2)c1	33*	46	34	6	2	48*	37*
CCOc1ccc(N2C(=O)CC(NCCNc3ccc([N+](=O)[O-])cn3)C2=O)cc1 (stereo unspecified)	24*	14	-3	1	27	-8	-10
Cc1nc2ccccc2c(=O)n1/N=C/c1ccc(O)cc1O	0	-9	9	-6	-9	.	.
CCN(CC)CCN(C(=O)c1ccc2ncsc2c1)c1nc2cc3c(cc2s1)OCO3	34*	-2	0	-2	-27	34*	16*
O=C(CC1NCCc2ccccc21)Nc1ccc(Oc2ccccc2)cc1 (stereo unspecified)	6	8	-8	-17	0	.	.
CCCCN1C(=O)/C(=C/C=C2\Oc3ccccc3N2CC)SC1=S	-3	.	.	.	32	.	.
CCOC(=O)c1sc(NC(=O)c2cccnc2)nc1C	.	21	4	10	-2	.	.
Brc1csc(C=Nc2ccc3c(c2)OCCOCCOCCOCCO3)c1	-6	10	-4	-3	28	.	.
COc1ccc(-c2nnn(-c3cc(Cl)cc(Cl)c3)c2N)cc1	-2	11	11	3	24	.	.
O=C(CCn1c(=O)oc2ccccc21)N1CCCCCC1	2	-2	-29	-5	25	.	.
Clc1ccc(-n2nnc(-c3cccnc3Cl)n2)cn1	3	-11	7	-14	i	.	.
Cc1ccc(NC(=O)CN2C(=O)S/C(=C\c3ccc(-c4cccc(C(=O)O)c4C)o3)C2=O)cc1	26*	-3	-1	7	.	24*	-6
COc1ccc(C2=C(Nc3ccc(C)cc3)c3ccccc3C2=O)cc1	3	1	10	-2	23	.	.
Cc1ccc(C)c(N(Cc2cc3ccc(C)cc3[nH]c2=O)C(=O)c2ccco2)c1	18*	-15	-3	-8	-68	1	-5
COc1ccccc1N1CCN(C(=S)Nc2cccc(C)c2)CC1	27*	-15	2	4	3	29*	1
C/C(=N\Nc1ccc(C(=O)O)cc1)c1ccc(S(=O)(=O)NCc2ccco2)cc1	48*	-10	-5	-8	-14	20*	9
Cc1ccc(S(=O)(=O)/N=C2/C=C(Sc3ncn[nH]3)C(=O)c3ccccc32)c(C)c1	85*	.	.	.	.	44*	38*
CCOc1cc(CNC2CCCC2)ccc1OCc1ccccc1Cl	4	6	0	3	32	.	.
